Data: PubChem BioAssay (NCATS)
Where “and” joins values, the source holds several entries; their conditions need not be identical. Equal values may be shown once. Records with an inconclusive call do not appear. Calls of active or inactive are those of the source. Unless noted, calls follow the shape of the dose curve; as a rule, active = well fitted curve in the direction sought with a large enough effect; inconclusive = small, poorly fitted or top-dose-only effect, or another doubt; inactive = no such curve, though single readings can be large; an effect the other way counts as inactive or inconclusive.

What was measured:
[1] = AP1 Signaling Pathway (AID 357; active = well fitted curve in either direction with a large enough effect, not every such curve was filed as active; also: % is scaled to controls: 0 for no effect and ±100 for the full control effect); details: ME-180 AP-1-bla reporter, EGF-induced, beta-lactamase ratio, 5 h
How it was run: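 ME-180 cells with beta-lactamase reporter under AP-1 response element, stimulated with EC50 EGF; compounds tested in titration series, 5 h at 37 °C. CCF4 substrate added 2.5 h at room temperature; 460/530 nm emission ratio gave %activity and AC50.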

[2] = Stat Signaling Pathway (AID 446; active = well fitted curve in either direction with a large enough effect, not every such curve was filed as active;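 also: ME-180 cervical cancer cells given 40 pM IL-6 alongside compound; SIE-controlled beta-lactamase reporter measured as 460/530 nm FRET emission ratio; % is scaled to controls: 0 for no effect and ±100 for the full control effect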); details: ME-180 SIE beta-lactamase reporter, IL-6 stimulated, 5 h; at 17.2 µM (top of the series)
How it was run: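 ME-180 SIE-bla cells; overnight plating; cpd + IL-6 40 pM, 5 h, 37 C; LiveBLAzer 2.5 h RT; 460/530 nm emission ratio. Normalized to 300 pM IL-6 and 125 nM JAK inhibitor controls.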

[3] = biological target: Glucocorticoid receptor (Homo sapiens) (UniProt P04150); test: GR-GFP Redistribution (AID 450;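 active = compounds whose dose series gives a full or clear partial fitted curve of increased nuclear translocation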; also: potency is read from the fitted curve at half-maximal effect); details: U2OS GR-GFP nuclear translocation, laser cytometry, 2 h
Sequence of Glucocorticoid receptor (Homo sapiens) (P04150 whole entry, looked up, the tested form may be a part): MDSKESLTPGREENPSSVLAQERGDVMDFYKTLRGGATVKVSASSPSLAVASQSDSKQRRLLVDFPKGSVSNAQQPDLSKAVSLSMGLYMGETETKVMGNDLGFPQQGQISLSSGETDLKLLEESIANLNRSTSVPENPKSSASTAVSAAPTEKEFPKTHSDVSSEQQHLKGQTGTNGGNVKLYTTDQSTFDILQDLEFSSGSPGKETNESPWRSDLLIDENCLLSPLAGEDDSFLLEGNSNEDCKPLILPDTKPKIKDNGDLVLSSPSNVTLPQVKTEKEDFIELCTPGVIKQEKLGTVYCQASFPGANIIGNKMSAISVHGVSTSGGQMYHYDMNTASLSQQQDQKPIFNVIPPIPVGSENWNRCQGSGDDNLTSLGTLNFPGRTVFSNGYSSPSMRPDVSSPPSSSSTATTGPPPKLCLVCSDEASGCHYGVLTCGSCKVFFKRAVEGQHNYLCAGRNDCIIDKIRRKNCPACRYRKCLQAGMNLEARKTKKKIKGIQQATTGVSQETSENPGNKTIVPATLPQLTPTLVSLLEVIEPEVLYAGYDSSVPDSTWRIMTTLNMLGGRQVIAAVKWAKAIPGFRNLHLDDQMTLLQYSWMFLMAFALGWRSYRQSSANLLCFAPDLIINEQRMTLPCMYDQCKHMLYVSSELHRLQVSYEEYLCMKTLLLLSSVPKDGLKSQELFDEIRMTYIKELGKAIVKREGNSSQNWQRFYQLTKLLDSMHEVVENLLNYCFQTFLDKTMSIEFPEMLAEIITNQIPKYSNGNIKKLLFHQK

[4] = biological target: Glucocorticoid receptor (Homo sapiens) (UniProt P04150); test: GR-EFC Redistribution (AID 451; calls by dose curve; also: potency is read from the fitted curve at half-maximal effect); details: CHO-K1 GR-EFC translocation, beta-gal luminescence, 2 h
How it was run: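 CHO-K1 cells expressing nuclear EA and GR-ED fragments of b-gal; compounds titrated up to 46 uM final, 2 h at 37 C. GR nuclear translocation read as complemented b-gal luminescence after 1 h RT detection.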

[5] = biological target: Mitogen-activated protein kinase 10 (Mus musculus) (UniProt Q61831); test: JNK3 AlphaScreen Assay (AID 530; active = well fitted curve in either direction with a large enough effect, not every such curve was filed as active;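 also: kinase came from lysate of stimulated human HepG2 cells; signal reports phosphorylation of biotinylated GST-cJun 1-79 at Ser73 with 10 µM ATP; % is scaled to controls: 0 for no effect and ±100 for the full control effect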)
How it was run: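 Pre-activated (IL-1β/TNFα) JNK3 in HepG2 lysates phosphorylates biotin-GST-cJun(1-79), 10 uM ATP; anti-phospho-cJun(Ser73) AlphaScreen read at room temperature, pH 7.6 Tris buffer. Compounds pre-incubated 15 min as titrations.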

[6] = biological target: Guanine nucleotide-binding protein G(i) subunit alpha-1 (Homo sapiens) (UniProt P63096); test: qHTS Assay for Inhibitors of RGS12 GoLoco Motif Activity (Green Fluorophore) (AID 879);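 also: 0% = labeled peptide with Gαi1 and full inhibition = labeled peptide alone without protein; negative values mean loss of peptide binding seen as reduced polarization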
Sequence of Guanine nucleotide-binding protein G(i) subunit alpha-1 (Homo sapiens) (P63096 whole entry, looked up): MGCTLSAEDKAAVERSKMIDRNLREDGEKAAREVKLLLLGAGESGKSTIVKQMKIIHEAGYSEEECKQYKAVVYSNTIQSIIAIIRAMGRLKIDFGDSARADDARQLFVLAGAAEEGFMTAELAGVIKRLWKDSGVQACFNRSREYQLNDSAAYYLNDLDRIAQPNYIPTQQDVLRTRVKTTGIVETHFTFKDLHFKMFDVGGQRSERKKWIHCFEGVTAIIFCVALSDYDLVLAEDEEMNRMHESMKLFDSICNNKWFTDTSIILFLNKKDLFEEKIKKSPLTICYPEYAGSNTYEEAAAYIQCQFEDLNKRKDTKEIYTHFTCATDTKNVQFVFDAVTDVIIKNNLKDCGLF
How it was run: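 Fluorescence polarization assay: 50 nM Gαi1 with 10 nM FITC-labeled RGS12 GoLoco peptide in 10 mM Tris pH 7.5, 150 mM NaCl, 0.1 mM GDP, 0.05% NP40, 10 min at room temperature with compound.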

[7] = biological target: Muscarinic acetylcholine receptor M1 (Rattus norvegicus) (UniProt P08482); test: qHTS Assay for Antagonists of Acetylcholine Muscarinic M1 Receptor: Kinetic Measurement of Intracellular Calcium Response (AID 943); also: potency is read from the fitted curve at half-maximal effect; nearly all actives have a fitted effect of over 75% in size
How it was run: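 CHO cells expressing rat M1 receptor, Fluo-4 loaded, preincubated 10 min with compound, then stimulated with EC80 carbachol (100 nM final). Kinetic calcium fluorescence over 4 min; response taken as peak over basal signal.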

[8] = biological target: Pyruvate kinase (Leishmania mexicana) (UniProt Q27686); test: qHTS Validation Assay for Inhibitors of Leishmania Mexicana Pyruvate Kinase (AID 945);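 also: 0% = DMSO only neutral control wells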
Sequence of Pyruvate kinase (Leishmania mexicana) (Q27686 2-499 E452W): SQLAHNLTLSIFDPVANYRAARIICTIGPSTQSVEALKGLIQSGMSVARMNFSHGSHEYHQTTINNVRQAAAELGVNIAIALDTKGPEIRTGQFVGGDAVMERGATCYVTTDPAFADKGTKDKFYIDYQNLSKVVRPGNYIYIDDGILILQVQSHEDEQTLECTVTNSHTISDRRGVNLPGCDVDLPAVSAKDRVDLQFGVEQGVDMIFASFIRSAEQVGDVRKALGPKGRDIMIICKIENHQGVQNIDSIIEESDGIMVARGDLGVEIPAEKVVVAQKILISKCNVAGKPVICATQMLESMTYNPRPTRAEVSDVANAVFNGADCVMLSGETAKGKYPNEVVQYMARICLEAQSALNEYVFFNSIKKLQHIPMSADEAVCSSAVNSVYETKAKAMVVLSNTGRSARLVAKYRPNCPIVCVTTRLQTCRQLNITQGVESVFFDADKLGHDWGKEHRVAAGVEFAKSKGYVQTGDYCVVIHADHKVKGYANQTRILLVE
How it was run: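 An endpoint luciferase assay: 0.2 nM LmPYK E451W turns over 0.5 mM PEP with 0.1 mM ADP for 1 h at room temperature, pH 7.2, before PKLight addition. Values are normalized to DMSO-only wells.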

[9] = biological target: Pyruvate kinase PKM (Homo sapiens) (UniProt P14618); test: qHTS Assay for Activators of Human Muscle Pyruvate Kinase (AID 954; active = well fitted curve in the direction sought with a large enough effect, not every such curve was filed as active;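 also: 0% = uninhibited enzyme and -100% = no enzyme or full thiadiazolimine inhibition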)
Sequence of Pyruvate kinase PKM (Homo sapiens) (P14618 whole entry, looked up): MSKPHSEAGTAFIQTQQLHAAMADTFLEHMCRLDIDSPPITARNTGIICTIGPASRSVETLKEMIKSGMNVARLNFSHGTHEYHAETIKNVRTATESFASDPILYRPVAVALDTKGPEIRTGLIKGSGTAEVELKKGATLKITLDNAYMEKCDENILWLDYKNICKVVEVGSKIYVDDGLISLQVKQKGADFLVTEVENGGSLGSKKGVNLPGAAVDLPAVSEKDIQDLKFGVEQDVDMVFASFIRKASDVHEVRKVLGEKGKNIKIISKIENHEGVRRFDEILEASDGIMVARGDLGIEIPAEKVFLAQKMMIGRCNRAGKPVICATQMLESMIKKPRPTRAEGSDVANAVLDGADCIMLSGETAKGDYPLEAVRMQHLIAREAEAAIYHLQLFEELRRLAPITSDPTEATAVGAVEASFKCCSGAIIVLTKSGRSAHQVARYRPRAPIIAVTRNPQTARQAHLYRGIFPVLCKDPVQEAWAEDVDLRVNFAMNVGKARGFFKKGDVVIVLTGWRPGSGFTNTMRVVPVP
How it was run: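 Luminescence from a luciferase ATP-detection/stop reagent reported PKM2 activity. Reactions contained 0.1 nM purified human enzyme, 0.5 mM PEP, 0.1 mM ADP and 7 mM MgCl2 at pH 7.2, run 1 h at RT.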

[10] = biological target: Alpha-galactosidase A (Homo sapiens) (UniProt P06280); test: Counterscreen for Glucocerebrosidase Inhibitors: qHTS Assay for Human alpha-Galactosidase at pH 4.5 (AID 992); also: 0% is about no effect
Sequence of Alpha-galactosidase A (Homo sapiens) (P06280 whole entry, looked up): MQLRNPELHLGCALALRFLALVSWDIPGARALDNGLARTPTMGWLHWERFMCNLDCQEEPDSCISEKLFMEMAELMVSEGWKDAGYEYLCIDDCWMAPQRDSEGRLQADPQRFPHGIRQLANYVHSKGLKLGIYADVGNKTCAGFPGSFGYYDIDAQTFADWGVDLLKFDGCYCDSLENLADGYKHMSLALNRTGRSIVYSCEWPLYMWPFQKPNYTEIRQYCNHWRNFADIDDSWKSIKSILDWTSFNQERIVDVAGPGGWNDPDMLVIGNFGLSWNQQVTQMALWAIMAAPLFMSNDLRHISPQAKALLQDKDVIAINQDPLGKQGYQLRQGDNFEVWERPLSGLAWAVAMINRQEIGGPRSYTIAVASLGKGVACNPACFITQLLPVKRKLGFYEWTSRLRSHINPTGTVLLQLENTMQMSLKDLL
How it was run: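 Enzyme at 2 nM final was combined with compound (0.7 nM to 77 uM) and 80 uM 4-methylumbelliferyl alpha-D-galactopyranoside in 50 mM citric acid, 0.005% Tween-20, pH 4.5. After 20 min at room temperature, fluorescence was read (Ex 365/Em 440 nm); AC50 came from Hill fits.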

[11] = biological target: alpha-glucosidase (Oryza sativa, rice) (UniProt Q653V4); test: Counterscreen for Glucocerebrosidase Inhibitors: qHTS Assay for Rice alpha-Glucosidase at pH 5.0 (AID 997);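 also: 0% = full activity with enzyme and -100% = basal without enzyme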
How it was run: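 Rice alpha-glucosidase (4 nM final) with 400 uM 4-methylumbelliferyl-alpha-D-glucopyranoside in citrate buffer pH 5.0, 20 min at room temperature, stopped at pH 10; fluorescence 365/440 nm, compounds 0.7 nM–77 uM, AC50 from Hill fits.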

[12] = qHTS Assay for Lipid Storage Modulators (AID 1519; calls by dose curve); details: Drosophila S3 cells, BODIPY lipid droplet/cell ratio, laser cytometry, cells loaded with oleic acid
How it was run: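 Cells seeded at 5,000 per well were treated with compounds over a concentration series and loaded with oleic acid (400 uM, as added). Lipid droplet fluorescence (488 nm excitation, 500-530 nm channel) was read by laser-scanning cytometry and normalized to 20 uM Triacsin C.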

[13] = biological target: Ubiquitin carboxyl-terminal hydrolase 1 (Homo sapiens) (UniProt O94782); test: Inhibitors of USP1/UAF1: Pilot qHTS (AID 504865);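 also: rhodamine fluorescence freed from ubiquitin-rhodamine substrate followed over time; top concentration of the series differs between compounds; % is scaled to controls: 0 for no effect and ±100 for the full control effect; nearly all actives have a fitted effect of over 35% in size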
Sequence of Ubiquitin carboxyl-terminal hydrolase 1 (Homo sapiens) (O94782 whole entry, looked up): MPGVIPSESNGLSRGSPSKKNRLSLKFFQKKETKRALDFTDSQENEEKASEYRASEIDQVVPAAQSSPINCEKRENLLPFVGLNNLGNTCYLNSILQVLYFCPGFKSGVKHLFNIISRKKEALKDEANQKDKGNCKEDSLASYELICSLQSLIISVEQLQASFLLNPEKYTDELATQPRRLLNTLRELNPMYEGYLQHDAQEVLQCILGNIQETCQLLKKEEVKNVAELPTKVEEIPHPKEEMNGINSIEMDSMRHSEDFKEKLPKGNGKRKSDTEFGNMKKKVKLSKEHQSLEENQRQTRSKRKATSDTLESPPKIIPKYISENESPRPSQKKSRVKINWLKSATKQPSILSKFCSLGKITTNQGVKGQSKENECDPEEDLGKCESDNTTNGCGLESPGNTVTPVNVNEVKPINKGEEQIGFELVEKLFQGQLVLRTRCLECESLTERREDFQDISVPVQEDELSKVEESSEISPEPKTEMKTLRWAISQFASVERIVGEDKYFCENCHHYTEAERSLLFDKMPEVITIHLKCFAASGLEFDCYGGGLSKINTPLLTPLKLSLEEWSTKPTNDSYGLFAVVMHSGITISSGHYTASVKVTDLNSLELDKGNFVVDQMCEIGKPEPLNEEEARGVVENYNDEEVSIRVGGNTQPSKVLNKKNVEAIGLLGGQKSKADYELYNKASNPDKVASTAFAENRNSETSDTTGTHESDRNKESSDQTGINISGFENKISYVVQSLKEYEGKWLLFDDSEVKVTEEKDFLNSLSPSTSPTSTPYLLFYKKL
How it was run: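 USP1/UAF1 complex at 1 nM preincubated 15 min at room temperature with compound, then Ub-Rho substrate added at 150 nM final. Fluorescence (480/540 nm) read kinetically in 50 mM HEPES pH 7.8, 0.5 mM EDTA, 1 mM TCEP, 0.1 mg/ml BSA, 0.01% Tween-20.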

[14] = biological target: DNA dC->dU-editing enzyme APOBEC-3G (Homo sapiens) (UniProt Q9HC16); test: qHTS for inhibitors of Vif-A3G interactions: Validation (AID 588379); also: 0% is about no effect
Sequence of DNA dC->dU-editing enzyme APOBEC-3G (Homo sapiens) (Q9HC16 whole entry, looked up): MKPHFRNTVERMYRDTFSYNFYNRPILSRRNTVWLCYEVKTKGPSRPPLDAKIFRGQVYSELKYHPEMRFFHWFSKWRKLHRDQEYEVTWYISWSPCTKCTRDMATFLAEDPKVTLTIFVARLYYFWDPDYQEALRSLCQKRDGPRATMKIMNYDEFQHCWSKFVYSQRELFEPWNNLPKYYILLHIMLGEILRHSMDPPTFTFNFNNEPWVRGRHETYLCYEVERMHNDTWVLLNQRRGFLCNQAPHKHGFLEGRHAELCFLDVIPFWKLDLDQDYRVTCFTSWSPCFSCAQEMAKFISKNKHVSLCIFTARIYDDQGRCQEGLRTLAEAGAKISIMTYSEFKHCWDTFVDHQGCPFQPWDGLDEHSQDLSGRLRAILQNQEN
How it was run: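 HeLa cells stably expressing Vif and A3G-eYFP, 700 cells/well, incubated overnight at 37 deg C, then exposed to compound overnight at 37 deg C. Inhibition of Vif-mediated degradation read as increased yellow fluorescence (Ex 488/Em 500-530) by laser-scanning cytometry.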

[15] = tested on: Zika virus NS2B-NS3 protease; test: Primary screen GU AMC qHTS for Zika virus inhibitors (AID 1347154);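 also: 0% = no-inhibitor control and -100% = no-enzyme control; nearly all actives have a fitted effect of over 70% in size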
How it was run: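 Unlinked Zika NS2B hydrophilic domain–NS3 protease complex at 25 nM in 10 mM Tris-HCl pH 8.0, 0.01% Tween 20, with an AMC peptide substrate. Fluorescence change (340/450 nm) over 15 min at room temperature, normalized to controls, fitted to 4-parameter Hill.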

[16] = Counterscreen qHTS for small molecule stabilizers of the endoplasmic reticulum resident proteome: GLuc-NoTag assay (AID 1508627);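 also: SH-SY5Y cells given compound then 100 nM thapsigargin to empty ER calcium; 0% = thapsigargin alone and -100% = DMSO vehicle control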
How it was run: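 SH-SY5Y cells stably expressing constitutively secreted GLuc without SERCaMP tag, exposed to compound for 19 hr, then to 100 nM thapsigargin for 4 hr at 37C. Medium luciferase was read by coelenterazine luminescence without lysis.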

[17] = Cell Viability qHTS for small molecule stabilizers of the endoplasmic reticulum resident proteome (AID 1508629); details: cell viability counter-screen, 100 nM thapsigargin for final 4 h;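 also: human SH-SY5Y neuroblastoma cells carrying the GLuc-SERCaMP reporter; compound exposure about 46 h in total before the viability read; % is scaled to controls: 0 for no effect and ±100 for the full control effect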
[18] = Primary qHTS for small molecule stabilizers of the endoplasmic reticulum resident proteome: Secreted ER Calcium Modulated Protein (SERCaMP) assay (AID 1508630); also: % is scaled to controls: 0 for no effect and ±100 for the full control effect
How it was run: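 GLuc-SERCaMP-expressing SH-SY5Y cells, pretreated 16 h with compound, are challenged with thapsigargin to empty ER calcium stores; after 4 h, coelenterazine is added directly to the medium and luminescence is imaged.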

[19] = biological target: Cytochrome P450 1A2 (Homo sapiens) (UniProt P05177); test: p450-cyp1a2 (AID 410; calls by dose curve;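 also: -100% = full effect of reference inhibitor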)
How it was run: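 20nM CYP1A2 with 100uM Luciferin-ME (at Km) in 100mM KPO4; compound preincubated 10 min, NADPH regeneration added, 60 min at room temperature. Luciferin quantified by luminescence after detection reagent; normalized to 57 uM furafylline.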

[20] = biological target: Cytochrome P450 2C9 (Homo sapiens) (UniProt P11712); test: qHTS Assay for Inhibitors and Substrates of Cytochrome P450 2C9 (AID 883); also: potency is read from the fitted curve at half-maximal effect; nearly all actives have a fitted effect of over 60% in size
Sequence of Cytochrome P450 2C9 (Homo sapiens) (P11712 whole entry, looked up): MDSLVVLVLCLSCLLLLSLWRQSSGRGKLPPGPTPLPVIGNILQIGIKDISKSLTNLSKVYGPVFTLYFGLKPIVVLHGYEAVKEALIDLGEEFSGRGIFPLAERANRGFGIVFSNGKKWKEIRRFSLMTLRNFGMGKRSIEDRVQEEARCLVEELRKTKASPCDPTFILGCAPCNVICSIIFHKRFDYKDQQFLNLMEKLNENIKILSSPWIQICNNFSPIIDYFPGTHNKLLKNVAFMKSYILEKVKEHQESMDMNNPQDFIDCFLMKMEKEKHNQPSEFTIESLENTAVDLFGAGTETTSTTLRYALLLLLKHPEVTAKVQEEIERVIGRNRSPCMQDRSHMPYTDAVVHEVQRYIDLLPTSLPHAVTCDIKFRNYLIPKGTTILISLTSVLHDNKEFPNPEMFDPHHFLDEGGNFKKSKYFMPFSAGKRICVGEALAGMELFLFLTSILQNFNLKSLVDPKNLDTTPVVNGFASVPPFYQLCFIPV
How it was run: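 Signal: luciferase luminescence reporting luciferin produced by CYP2C9. Conditions: 10nM enzyme, Luciferin-H 100uM at KM, 25mM KPO4, 37C, 60 min NADPH-driven reaction. Reference: 57uM sulphaphenazole as 100% inhibition.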

[21] = biological target: Cytochrome P450 3A4 (Homo sapiens) (UniProt P08684); test: qHTS Assay for Inhibitors and Substrates of Cytochrome P450 3A4 (AID 884); also: potency is read from the fitted curve at half-maximal effect; nearly all actives have a fitted effect of over 50% in size
Sequence of Cytochrome P450 3A4 (Homo sapiens) (P08684 whole entry, looked up): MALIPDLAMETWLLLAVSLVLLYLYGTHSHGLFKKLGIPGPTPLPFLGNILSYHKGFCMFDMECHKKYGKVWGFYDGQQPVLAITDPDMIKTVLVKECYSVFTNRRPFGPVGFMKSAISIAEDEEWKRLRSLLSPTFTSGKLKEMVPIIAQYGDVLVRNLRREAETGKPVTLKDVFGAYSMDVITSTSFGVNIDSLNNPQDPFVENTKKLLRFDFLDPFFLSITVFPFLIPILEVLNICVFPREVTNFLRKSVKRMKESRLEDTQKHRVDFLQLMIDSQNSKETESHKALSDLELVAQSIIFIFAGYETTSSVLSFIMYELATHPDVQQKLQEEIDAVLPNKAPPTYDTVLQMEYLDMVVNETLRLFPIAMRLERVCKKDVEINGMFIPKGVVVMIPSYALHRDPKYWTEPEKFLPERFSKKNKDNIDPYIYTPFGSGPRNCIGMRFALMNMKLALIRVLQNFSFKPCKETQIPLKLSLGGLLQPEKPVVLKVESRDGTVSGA
How it was run: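 20 nM human CYP3A4 with 25 uM Luciferin-PPXE (at KM) in 200 mM KPO4, preincubated 10 min with compound; NADPH regeneration started a 60 min RT reaction. Luciferin detected by luminescence, normalized to 57 uM ketoconazole as full inhibition.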

[22] = biological target: Cytochrome P450 3A4 (Homo sapiens) (UniProt P08684); test: qHTS Assay for Activators of Cytochrome P450 3A4 (AID 885); also: nearly all actives have a fitted effect of over 65% in size
How it was run: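 20nM CYP3A4 + 25uM Luciferin-PPXE (=KM), 200mM KPO4; cpd 10 min RT; NADPH regen, 60 min RT; stop w/ detection buffer, 20 min; luminescence. Normalized to 57 uM ketoconazole.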

[23] = biological target: Cytochrome P450 2C19 (Homo sapiens) (UniProt P33261); test: qHTS Assay for Inhibitors and Substrates of Cytochrome P450 2C19 (AID 899); also: potency is read from the fitted curve at half-maximal effect; nearly all actives have a fitted effect of over 60% in size
How it was run: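 Signal comes from luciferase acting on luciferin released by CYP2C19-mediated hydroxylation of Luciferin-H EGE, 10uM (KM). Assay mix: 5nM enzyme, 50mM KPO4; 60 min at 37C with NADPH regeneration. Data normalized against 57uM ketoconazole.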

[24] = Confirmatory qHTS for small molecule stabilizers of the endoplasmic reticulum resident proteome: Secreted ER Calcium Modulated Protein (SERCaMP) assay (AID 1508628); also: potency is read from the fitted curve at half-maximal effect; nearly all actives have a fitted effect of over 40% in size
How it was run: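 SH-SY5Y cells stably expressing GLuc-SERCaMP, treated 16 h with compound (primary 1.53, 7.67, 38.3 uM; confirmation 11 concentrations, up to 76.6 uM), then 100 nM thapsigargin for 4 h. Secreted Gaussia luciferase in medium read by coelenterazine luminescence.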

[25] = measured here: cell count channel max response
[26] = measured here: lipid channel max response

C[C@@H]([C@H](O)c1ccc(O)cc1)N1CCC(Cc2ccccc2)CC1
-1.79%: max response [12, 25]
active: Potency [7] 12.6 µM
inactive: activity change, negative = inhibition ([1]; at 17.2 µM (top of the series)) -4.89% | activity change, negative = inhibition ([1]; at 38 µM (top of the series)) -7.76% | activity, negative = inhibition [2] 8.14% | Potency [3] > 46 µM and > 20.6 µM | Potency [4] > 46 µM and > 20.6 µM | Potency [5] | outcome [6] | Potency [8] | outcome [9] | outcome [10] | outcome [11] | activity change, negative = inhibition ([12]; at 25.7 µM (top of the series)) -1.79% | Potency [13] | Potency [14] | Potency [15] | Potency [16] | max response [17] -8.82%
-6.29%: max response [12, 26]

Cc1ccc2c(c1)C(=O)C1(O)CCN(c3ccccc3)C1=N2 (stereo not given)
inactive: Potency [15] | Potency [18]

CCCCC(C)(C)[C@H](O)/C=C/[C@H]1[C@H](O)CC(=O)[C@@H]1C/C=C\CCCC(=O)O
inactive: activity change, negative = inhibition [15] 5.54% [at 6.83 µM] | activity change, negative = inhibition [18] 8.87% [at 3.88 µM]

C=C[C@@]1(C)CC(=O)[C@@]2(O)[C@@]3(C)[C@@H](O)CCC(C)(C)[C@@H]3[C@H](OC(=O)CCN(C)C)[C@H](OC(C)=O)[C@@]2(C)O1
inactive: Potency [19] | Potency [3] > 46 µM | Potency [4] > 46 µM | Potency [5] | Potency [22] | activity change, negative = inhibition ([12]; at 57.5 µM (top of the series)) -1.7% | Potency [13] | Potency [14] | Potency [15] | Potency [16]
-17.4%: max response [12, 26]
-14.6%: max response [12, 25]
active: Potency [20] 0.126 µM | Potency [21] 2.51 µM | Potency [23] 0.251 µM | Potency [24] 14.1 µM
